According to ChEMBL document CHEMBL3988442, “University of Dundee, Small-Polar-MMV Screening Library” (2021):
Hit rate of the full screen: of about 38,000 compounds, about 1,200 (3.2%) showed an effect of 50% or more. The median lay at about -58%. The list comes from a sample in which strong results are over-represented; it also holds similar structures and randomly drawn compounds.

tested on: Plasmodium falciparum; test: Calibr Malaria Delayed Death Assay SOP; type: functional, organism-based; parameters: scale not given: in the data most compounds retested in dose-response had high values; settings: concentration 4.99e-06 (unit not given; other assays of the set use mol/L)

Row | SMILES | Percent Effect
1 | CNS(=O)(=O)c1cccc(C(C)NCc2cccc(OC)c2)c1 (centres undefined) | -0.2291%
2 | CC(C)(C)c1cc2ncn(CCCN3CCCCC3CO)c(=O)c2s1 (centres undefined) | -23.08%
3 | Cc1cc(CC(C)Nc2nc(-c3cccnc3)nc3c2CNC3)[nH]n1 (centres undefined) | -0.4892%
4 | CCN(C)S(=O)(=O)NCC1(c2cccc(Br)c2)CC1 | -108.3%
5 | Cc1cc(CN2CCOC(CNc3cccnn3)C2)no1 (centres undefined) | -113%
6 | Cc1n[nH]cc1CNC(=O)Nc1cccc(OCC(F)(F)F)c1 | -36.62%
7 | Cc1noc(C)c1CN1C[C@H]2CNC[C@H]2C1 | 5.878%
8 | Cc1ccc(N2CCO[C@H]3CN(Cc4cccs4)C[C@H]32)nn1.O=C(O)C(F)(F)F.O=C(O)C(F)(F)F | -16.91%
9 | COC(=O)C1CN(Cc2nc(-c3ccccc3)cs2)C[C@@H](C)O1 (some centres undefined) | -63.3%
10 | O=C(NCc1ccc2c(c1)OCO2)c1ccccc1C1CCNC1 (centres undefined) | -7.767%
11 | O=C(C1=COCCO1)N1CC(Oc2nc3c(Cl)cccc3s2)C1 | -117.3%
12 | O=C(CN1C=Nc2ccccc2S1(=O)=O)NCc1ccccc1F | -61.62%
13 | Cc1nn(C)c(N2CCCN(C)CC2)c1CNC(=O)CC(C)(C)C | -44.23%
14 | Cc1cc(SCC(N)=O)nc(-c2ccc(F)cc2)n1 | 0.2782%
15 | O=C(C[C@@H]1COC[C@H]2CN(Cc3cccnc3)C[C@@H]12)N1CCOCC1.O=C(O)C(F)(F)F.O=C(O)C(F)(F)F | -46.72%
16 | CC(=O)N1CCCN(C(=O)NCc2cc[nH]n2)CC1 | -10.61%
17 | Cc1n[nH]cc1CNCC(O)c1ccc(F)c(F)c1.Cl (centres undefined) | -33.27%
18 | CCOc1cncc(N2CCN(c3ccccc3F)CC2)n1 | -93.07%
19 | CCCn1ncc2c(C(=O)NC(C)Cn3cccn3)cc(C3CC3)nc21 (centres undefined) | -124.5%
20 | O=C(O)C(F)(F)F.O=C1CCCN1Cc1nnc2n1CCN(Cc1ccoc1)CC2 | -13.9%
21 | Cc1cnn(CCNCC(O)c2ccc(C(F)(F)F)cc2)c1 (centres undefined) | 71.82%
22 | Cc1ccc(CC(=O)NCC(Cc2ccc(F)cc2)C(N)=O)cn1 (centres undefined) | -64.69%
23 | COC(=O)c1ccc(C2CC(=O)Nc3c2cnn3C)cc1 (centres undefined) | -67.54%
24 | Cn1ccnc1CN1CCC(Cn2cc(-c3ccncc3)nn2)CC1 | -74.11%
25 | NCC1CCN(c2nc(C3CCCC3)nc3c2CCNCC3)C1 (centres undefined) | 93.21%
26 | CC(CN1CC[C@@H]2CCCC[C@@H]2C1)n1cnc2ccccc21 (some centres undefined) | -12.48%

Row | SMILES | Percent Effect
27 | COc1cccc(CNCCc2cccc(C(N)=O)c2)c1 | -12.09%
28 | CN(C)CC1CN(Cc2ccc(F)cc2)Cc2nccn2C1.O=C(O)C(F)(F)F.O=C(O)C(F)(F)F (centres undefined) | 12.77%
29 | CN(C)C(=O)Cc1nc(CN2CCCCC2Cn2cccn2)cs1 (centres undefined) | -103.2%
30 | COCCN(C/C=C/c1ccccc1)Cc1nccs1 | -11.48%
31 | CC(NC(=O)CSCC#N)c1ccccc1 (centres undefined) | -131%
32 | CC1c2cccn2CCN1C(=O)CCc1nc(-c2ccccc2)no1 (centres undefined) | -13.83%
33 | Cc1cnn(C2CN(CC(O)c3ccc(F)cc3)C2)c1 (centres undefined) | 56.46%
34 | Cc1cccc(C2CCCCCN2Cc2cn(C)nc2C)c1 (centres undefined) | 32.86%
35 | O=C(c1ccc(-c2ccoc2)nc1)N1CCCN(C2CCCCC2)CC1 | -100.8%
36 | CC(C)c1noc(CCNC(=O)N2CCN(c3cccs3)CC2)n1 | -17.65%
37 | Cc1ccc(CN(C)CC2(O)CCCN(C)C2)o1 (centres undefined) | 53.08%
38 | Fc1ccc(OCCCNC2=NCCCN2)cc1.I | 2.763%
39 | Cc1cccc(CN2C(=O)CO[C@@H]3CN(Cc4cnn(C)c4)C[C@H]32)c1.O=C(O)C(F)(F)F.O=C(O)C(F)(F)F | -89.5%
40 | Cc1cnc(N2CCC3(CC2)CN(Cc2cccs2)CCO3)nc1.O=C(O)C(F)(F)F.O=C(O)C(F)(F)F | -40.39%
41 | Cc1cc(C(C)NCCN2CCC(N(C)C)CC2)c(C)s1 (centres undefined) | 81.06%
42 | CCOCc1nc2c(c(N(C)Cc3ccsc3)n1)CCNCC2 | 63.06%
43 | O=C(O)C(F)(F)F.O=C(O)C(F)(F)F.c1coc(CN2C[C@@H]3OCCN(CC4CCCO4)[C@@H]3C2)c1 (some centres undefined) | -57.01%
44 | Cc1cccc(C(=O)N(C)C2CCN(c3ccccn3)CC2)c1C | -82.1%
45 | COc1ccc(CN(C)CC(=O)c2ccc3[nH]c(=O)[nH]c3c2)cc1F | -24.42%
46 | CN(CCO)Cc1cc(Cl)ccc1OCC(O)CN1CCCCCC1 (centres undefined) | 81.18%
47 | COCc1nc(N2CC[C@H](N(C)C)C2)c2cnn(C)c2n1 | -79.09%
48 | COCCN(C)C[C@@H]1CN(C(=O)c2cccc(Cl)c2)C[C@@H]1CO | -171.8%
49 | FC1(F)CCNCC12CCN(c1ccccn1)C2 (centres undefined) | 56.42%
50 | Cc1nn(C)cc1-c1ccnc(N(C)Cc2noc(C(C)C)n2)n1 | -38.19%
51 | CN(C)C(=O)CC1CC2(CCN(Cc3ccco3)CC2)c2ccccc21.O=C(O)C(F)(F)F (centres undefined) | 24.78%
52 | CCN(CC)c1nc(C)cc(C(=O)Nc2ccc(Br)cc2)n1 | -6.909%

Row | SMILES | Percent Effect
53 | Cc1ccc2nc(CN3CCN(C4CCCC4)C(=O)C3)cc(O)c2c1 | -147.5%
54 | CCO[C@H]1CC[C@H]2[C@H]1OCCN2C(=O)CC1=CCCCC1 | -84.2%
55 | O=C(C(CNCc1cccs1)c1ccccc1)N1CCOCC1 (centres undefined) | 4.238%
56 | Cn1ncc(N2CCOC(CCNC(=O)CO)C2)cc1=O (centres undefined) | -51.52%
57 | CC(NC1(CNC(=O)OC(C)(C)C)CCOCC1)c1ccccc1 (centres undefined) | -63.28%
58 | COCCC1COC2(CCN(C(=O)c3cccnc3)CC2)C1.O=C(O)C(F)(F)F (centres undefined) | -117.3%
59 | CN(C(=O)Cn1nc(-c2ccc(Cl)cc2)ccc1=O)C1CCS(=O)(=O)C1 (centres undefined) | 1.296%
60 | COCc1n[nH]/c(=N/C(=O)COc2cnc(C)cc2O)s1 | -11.35%
61 | c1ccc(Cn2cccn2)c(CN2CCCCC2CCn2ccnc2)c1 (centres undefined) | 62.85%
62 | Clc1ccccc1-c1cc(CNc2ncnc3c2CCNCC3)no1 | 79.72%
63 | c1ccc(-c2cc(CN3CCCCCC3c3ccco3)on2)nc1 (centres undefined) | -88.84%
64 | COc1cccc(CN2CCCCCC2c2cccc(F)c2)c1O (centres undefined) | 55.91%
65 | CC(C)CNC(=O)CN(Cc1ccc(F)cc1)S(C)(=O)=O | -57.65%
66 | CN(C)C(=O)C1(Oc2ccc(Cl)cc2)CCNCC1 | 48.49%
67 | COc1cccc(OC)c1-c1ccnc2cc(CC(=O)N(C)C)nn12 | -114.9%
68 | Cc1cc(NS(=O)(=O)c2cccs2)ccc1-n1cccc1C(=O)O | -24.74%
69 | CC(C)n1ncc2c1NC(=O)CC21C(=O)Nc2c(Cl)cc(Br)cc21 (centres undefined) | -58.13%
70 | COc1ccc(S(=O)(=O)NCC(c2cccn2C)N(C)C)cc1F (centres undefined) | -0.0752%
71 | CN(Cc1cn(C2CCNCC2)nn1)CC1CCCO1 (centres undefined) | -84.49%
72 | CC1CCN(CC(O)Cn2cnc3ccc(Cl)cc3c2=O)CC1 (centres undefined) | 28.19%
73 | Cn1cc(NS(=O)(=O)CC2CCCCO2)cn1 (centres undefined) | -113.3%
74 | C=C(C)COc1ccccc1CNCCc1c[nH]cn1 | 4.371%
75 | CC1CN(C(=O)Nc2cc(C(F)(F)F)c[nH]c2=O)CC(C)(C)O1 (centres undefined) | -36.51%
76 | CC(C)(C)OC(=O)N1CCCc2ccc(NCc3ncc[nH]3)cc21 | 26.46%
77 | CC(=O)N1CCC(c2nc3ccc(-c4ccnn4C)cn3n2)CC1.O=C(O)C(F)(F)F | -57.67%
78 | Cn1cc(-c2nc(CN3CCc4c(ncn4C4CC4)C3)cs2)cn1 | -33.38%

Row | SMILES | Percent Effect
79 | CC(C)CCN1CCC2(CCCN(c3nncs3)C2)C1.O=C(O)C(F)(F)F (centres undefined) | -67.46%
80 | O=C(CSC1CCc2ccccc2NC1=O)NCc1ccccc1 (centres undefined) | -28.24%
81 | CN(Cc1cc2cc(F)ccc2[nH]1)C(=O)C1CC(=O)N(C2CC2)C1 (centres undefined) | -1.915%
82 | Cc1noc(Cl)c1CCC(=O)N1CCN(CC(C)(C)O)CC1 | -36.25%
83 | O=S(=O)(NCCCN1CCCC1)c1cc(F)cc(F)c1 | 66.12%
84 | CC(Cc1ccccc1F)C(=O)Nc1cccc(OCC(N)=O)c1 (centres undefined) | -53.66%
85 | CC(=O)N1CCN(c2nc(C(F)(F)F)nc3sc(C)c(C)c23)CC1 | -31.05%
86 | O=C(O)C(F)(F)F.O=C(c1ccncc1)N1CCC2(CCCN(c3ncc(F)cn3)C2)C1 (centres undefined) | -90.51%
87 | CN(C)[C@@H]1CCN(c2ncccn2)[C@H]1Cc1ccccc1 | 77.2%
88 | Cc1cc(N2CCC(c3ncc[nH]3)CC2)c2ccccc2n1 | 61.5%
89 | CNc1nc2ncc(Cl)cc2cc1C#N | -168.4%
90 | O=C(COc1cccc2c1CCC2=O)NCCOc1ccccc1 | -101.5%
91 | COC1CCN(CCNC(=O)NC(C)c2ccc(F)c(F)c2)CC1 (centres undefined) | 45.3%
92 | CC(C)c1nn(C)c(N(C)C)c1CNCC(O)c1cccc(F)c1 (centres undefined) | 28.02%
93 | CCc1nc(NCC2CCCN(C(=O)C3CC3)C2)c2cnn(C)c2n1 (centres undefined) | -178%
94 | CN1CCCc2c1nc1c(c2N)CCCC1.O=C(O)C(=O)O | 75.22%
95 | CC(=O)c1ccc(Nc2nc(N)nc3c2nc(C)n3C)cc1 | -204.1%
96 | CCS(=O)(=O)N1CC[C@@H]2[C@H](CC1)N(Cc1cccnc1)CCS2(=O)=O.O=C(O)C(F)(F)F.O=C(O)C(F)(F)F | -78.89%
97 | c1cnn(CC2CCCN2Cc2noc(C3CC3)n2)c1 (centres undefined) | -115.2%
98 | CC(CNS(=O)(=O)CCCC#N)c1ccsc1 (centres undefined) | -35.87%
99 | NC1CCCN(Cc2cccc(C(F)(F)F)c2)C1=O (centres undefined) | -34.65%
100 | Cc1ccc(CN(CCN(C)C)C(=O)Cc2cn3ccccc3n2)o1 | -71.99%
101 | N#CC1CCCN(c2nc(-c3ccccc3)nc3c2CCNCC3)C1 (centres undefined) | 79.11%
102 | CCN(CC)C(=O)N1CCN(Cc2cnc(C)nc2)[C@H]2CS(=O)(=O)C[C@H]21 | -158.8%
103 | Cc1cc(C)cc(N2CCN(C(=O)C3CN(C)C(=O)N3)CC2=O)c1 (centres undefined) | -59%
104 | Cc1ccc(CN2CCN(c3nc4c(s3)c(C)nn4C)C(C)C2=O)cc1 (centres undefined) | 68.91%
